{
  "source": "PubChem BioAssay AID743101",
  "about": "(Vanderbilt Specialized Chemistry Center, 2013)",
  "note": "Activity calls are given as the source filed them.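 How the source made its calls: active means calcium signal above 60% of the peak acetylcholine response at the M5 receptor, called a positive modulator; inactive means the rest.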",
  "data": [
    {"biological_target": "Muscarinic acetylcholine receptor M4 (Homo sapiens) (UniProt P08173)", "sequence (P08173 whole entry, looked up)": "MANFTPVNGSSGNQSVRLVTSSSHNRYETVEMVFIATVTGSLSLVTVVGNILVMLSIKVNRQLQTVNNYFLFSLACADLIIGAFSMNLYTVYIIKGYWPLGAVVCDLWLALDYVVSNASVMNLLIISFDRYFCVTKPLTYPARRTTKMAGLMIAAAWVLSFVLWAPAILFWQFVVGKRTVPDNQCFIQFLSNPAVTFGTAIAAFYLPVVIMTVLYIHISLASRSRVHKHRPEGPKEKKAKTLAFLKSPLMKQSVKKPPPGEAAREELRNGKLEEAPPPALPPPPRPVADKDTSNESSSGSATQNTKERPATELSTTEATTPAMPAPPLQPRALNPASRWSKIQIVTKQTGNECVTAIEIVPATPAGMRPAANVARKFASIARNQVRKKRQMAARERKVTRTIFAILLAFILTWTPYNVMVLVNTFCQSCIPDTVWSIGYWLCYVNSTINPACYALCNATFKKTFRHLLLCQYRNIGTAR", "assay": "human M4 receptor activity of M5 PAM candidates, counter-screen for M5 PAM project, cell-based, CHO-K1 hM4/Gqi5, Fluo-4 calcium flux, ACh EC20 (AID 743101)", "conditions": "Fluo-4, ACh EC20, at 30 µM (top of the series)", "values": [
      {"molecule": "CCN(Cc1ccccc1)C(=O)C1CCN(S(=O)(=O)c2ccc3c(c2)OCCO3)CC1", "outcome": "inactive"},
      {"molecule": "CCN(C(=O)C1CCN(S(=O)(=O)c2ccc(OC)cc2)CC1)[C@H](C)c1ccccc1", "outcome": "inactive"},
      {"molecule": "CCCN(Cc1ccccc1C(F)(F)F)C(=O)C1CCN(S(=O)(=O)c2ccc3[nH]ncc3c2)CC1", "outcome": "inactive"},
      {"molecule": "CCN(C(=O)C1CCN(S(=O)(=O)c2ccc(-n3cccn3)cc2)CC1)[C@H](C)c1ccccc1", "outcome": "inactive"},
      {"molecule": "CCN(Cc1ccccc1C(F)(F)F)C(=O)C1CCN(S(=O)(=O)c2ccc3[nH]ncc3c2)CC1", "outcome": "inactive"},
      {"molecule": "CCN(Cc1ccccc1)C(=O)C1CCN(S(=O)(=O)c2ccc3cn[nH]c3c2)CC1", "outcome": "inactive"},
      {"molecule": "CCN(Cc1ccccc1C(F)(F)F)C(=O)C1(F)CCN(S(=O)(=O)c2ccc3[nH]ncc3c2)CC1", "outcome": "inactive"},
      {"molecule": "CCN(Cc1ccccc1C(F)(F)F)C(=O)C1CCN(S(=O)(=O)c2ccc3cn[nH]c3c2)CC1", "outcome": "inactive"},
      {"molecule": "CCN(Cc1ccccc1)C(=O)C1CCN(S(=O)(=O)c2ccc3[nH]ncc3c2)CC1", "outcome": "inactive"},
      {"molecule": "CCN(C(=O)C1CCN(S(=O)(=O)c2ccc3[nH]ncc3c2)CC1)[C@H](C)c1ccccc1", "outcome": "inactive"},
      {"molecule": "CCN(Cc1ccccc1Cl)C(=O)C1CCN(S(=O)(=O)c2ccc3[nH]ncc3c2)CC1", "outcome": "inactive"}
    ]}
  ]
}
